Calls of active or inactive are those of the source. The calls were made as follows: active = hit-call score of the fitted dose curve at least 0.9, where 1 is the maximum; inactive = score below 0.9.

Common to all, as to settings: mRNA level, 48 h; actives raise or lower the signal
Read-out in test [1]: Bcl-2 (BAD) gene, BAD (gene 572)
Nature of the test: LTEA_HepaRG_BAD: Life Technologies and Expression Analysis (LTEA) Assay for Bcl-2 (BAD) gene using HepaRG (AID 2283469). Summed up: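 BAD transcript change, measured by qRT-PCR against three housekeeping genes and fitted in both directions relative to 0.5% DMSO, after 48 h chemical treatment of human HepaRG liver cells at concentrations up to 100 uM.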

Read-out in test [2]: Bcl-2 (BAX) gene, BAX (gene 581)
The test is described as follows: LTEA_HepaRG_BAX: Life Technologies and Expression Analysis (LTEA) Assay for Bcl-2 (BAX) gene using HepaRG (AID 2283470). In short, it runs like this:
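Differentiated human HepaRG cells, plated 48 h then switched to serum-free induction medium, were exposed 48 h to 8 half-log concentrations up to 100 uM in 0.5% DMSO; BAX mRNA measured by qRT-PCR, normalized to ACTB, GAPDH, POLR2A.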

Read-out in test [3]: adenosine kinase (ADK) gene, ADK (gene 132)
Nature of the test: LTEA_HepaRG_ADK: Life Technologies and Expression Analysis (LTEA) Assay for adenosine kinase (ADK) gene using HepaRG (AID 2283471). Summed up:
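Read-out is ADK transcript level measured by qRT-PCR and normalised to three housekeeping genes. Cells are human HepaRG, dosed for 48 h at up to 100 uM in 0.5% DMSO. Gain or loss of signal is fitted against DMSO controls.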

Read-out in test [4]: Alpha-fetoprotein (AFP) gene, AFP (gene 174)
The test is described as follows: LTEA_HepaRG_AFP: Life Technologies and Expression Analysis (LTEA) Assay for Alpha-fetoprotein (AFP) gene using HepaRG (AID 2283472). Summed up:
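Human HepaRG cells plated 48 h, then switched to serum-free induction medium and exposed in duplicate for 48 h to 8-point half-log series from 100 uM in 0.5% DMSO. AFP mRNA by qRT-PCR, normalized to ACTB, GAPDH, POLR2A; bidirectional fit versus DMSO.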

Read-out in test [5]: BCL2L11 (gene 10018)
The test is described as follows: LTEA_HepaRG_BCL2L11: Life Technologies and Expression Analysis (LTEA) Assay for Bcl-2 (BCL2L11) gene using HepaRG (AID 2283473). Summed up:
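BCL2L11 transcript levels are measured by Fluidigm qRT-PCR, normalized to three housekeeping genes. HepaRG cultures were plated 48 h, then treated 48 h with test chemical (top 100 uM, half-log, 0.5% DMSO vehicle); curves were fitted bidirectionally against DMSO.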

Read-out in test [6]: Apolipoprotein A-V (APOA5) gene, APOA5 (gene 116519)
The test is described as follows: LTEA_HepaRG_APOA5: Life Technologies and Expression Analysis (LTEA) Assay for Apolipoprotein A-V (APOA5) gene using HepaRG (AID 2283474). Summed up:
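APOA5 transcript levels were quantified by qRT-PCR, normalized to three housekeeping genes, after 48 h chemical treatment of HepaRG cells (8 points, 100 uM maximum, half-log steps, 0.5% DMSO). Curves fitted in both directions against vehicle.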

Read-out in test [7]: Apoptosis regulator Bcl-2 (Homo sapiens) (UniProt P10415)
The test is described as follows: LTEA_HepaRG_BCL2: Life Technologies and Expression Analysis (LTEA) Assay for Bcl-2 gene using HepaRG (AID 2283475). Summed up:
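Differentiated HepaRG cells in serum-free induction medium were exposed for 48 h to eight half-log concentrations up to 100 uM in 0.5% DMSO, in duplicate. BCL2 mRNA was quantified by TaqMan qRT-PCR normalised to ACTB, GAPDH and POLR2A, with bidirectional fitting versus DMSO.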

Read-out in test [8]: Bcl-2 (BID) gene, BID (gene 637)
The test is described as follows: LTEA_HepaRG_BID: Life Technologies and Expression Analysis (LTEA) Assay for Bcl-2 (BID) gene using HepaRG (AID 2283476). Summed up:
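Differentiated HepaRG cells in serum-free induction medium were exposed in duplicate for 48 h to eight half-log concentrations up to 100 uM in 0.5% DMSO. BID mRNA was quantified by qRT-PCR, normalized to ACTB, GAPDH and POLR2A.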

Read-out in test [9]: Caspase-3 (Homo sapiens) (UniProt P42574)
The test is described as follows: LTEA_HepaRG_CASP3: Life Technologies and Expression Analysis (LTEA) Assay for cysteine-aspartic acid protease (CASP3) using HepaRG (AID 2283477). In short, it runs like this:
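Expression of CASP3 was quantified by TaqMan qRT-PCR against three housekeeping genes (ACTB, GAPDH, POLR2A), bidirectionally versus 0.5% DMSO. HepaRG cultures received compounds in duplicate, top 100 uM with half-log steps, for 48 h in serum-free induction medium.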

Read-out in test [10]: Cytochrome P450 (CYP24A1), CYP24A1 (gene 1591)
The test is described as follows: LTEA_HepaRG_CYP24A1: Life Technologies and Expression Analysis (LTEA) Assay for Cytochrome P450 (CYP24A1) using HepaRG (AID 2283478). In short, it runs like this:
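mRNA of CYP24A1 quantified by TaqMan qRT-PCR (ACTB/GAPDH/POLR2A normalization) after 48 h chemical exposure of HepaRG cells, top concentration 100 uM, half-log steps, 0.5% DMSO vehicle, duplicates. Curves fitted bidirectionally against DMSO baseline.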

Sequence of Caspase-3 (Homo sapiens) (P42574 whole entry, looked up): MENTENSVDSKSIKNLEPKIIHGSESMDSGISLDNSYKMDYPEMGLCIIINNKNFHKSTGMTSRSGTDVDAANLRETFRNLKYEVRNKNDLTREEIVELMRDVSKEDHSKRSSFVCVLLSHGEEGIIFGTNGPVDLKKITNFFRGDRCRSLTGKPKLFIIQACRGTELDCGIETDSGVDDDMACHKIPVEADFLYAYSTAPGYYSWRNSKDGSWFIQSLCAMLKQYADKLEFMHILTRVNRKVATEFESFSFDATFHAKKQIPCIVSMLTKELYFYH
Sequence of Apoptosis regulator Bcl-2 (Homo sapiens) (P10415 whole entry, looked up): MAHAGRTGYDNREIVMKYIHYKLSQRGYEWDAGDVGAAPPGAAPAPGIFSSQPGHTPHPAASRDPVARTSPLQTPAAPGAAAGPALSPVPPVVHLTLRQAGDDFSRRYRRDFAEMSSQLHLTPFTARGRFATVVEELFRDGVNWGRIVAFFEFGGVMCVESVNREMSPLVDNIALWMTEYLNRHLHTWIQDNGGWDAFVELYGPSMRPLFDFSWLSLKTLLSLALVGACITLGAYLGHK

As a reminder, the AC50 is the concentration at which the activity in the assay is half-maximal. Consider `CC#C[C@]1(O)CC[C@H]2[C@@H]3CCC4=CC(=O)CCC4=C3[C@@H](c3ccc(N(C)C)cc3)C[C@@]21C`, for which the AC50 was 25.4 µM (active) in test [1]; 27.6 µM (active) in [2]; 80.6 µM (active) in [3]; 23.7 µM (active) in [4]; 27.3 µM (active) in test [5]; 29.7 µM (active) in test [6]. The values for the AC50 in test [7], in test [8] and in [9] were 19 µM (active), 6.74 µM (active) and 27.4 µM (active), respectively. Further, the call in [10] was inactive.
Regarding `Cc1cc(C)c(O)c(C)c1`, the result in test [1], in [2], in [3], in [4], in test [5] and in [6] was inactive. Besides, the result in [7], in [8], in [9] and in test [10] was inactive.
In the case of `COCC(C)OCC(C)O` (stereo not given), the compound was called inactive in test [1], in test [2], in test [3], in test [4], in test [5] and in test [6]. The outcome in test [7], in test [8], in test [9] and in test [10] was inactive.
As for `O=C(O)Cc1cc(I)c(Oc2cc(I)c(O)c(I)c2)c(I)c1`, the compound was called inactive in test [1], in test [2], in test [5], in [8], in test [9] and in test [10]. Further, the AC50 was 45.7 µM (active) in [3], 37.5 µM (active) in test [4], 57.7 µM (active) in [6] and 21.7 µM (active) in test [7].
Consider `CCC(=C(c1ccc(O)cc1)c1ccc(OCCN(C)C)cc1)c1ccccc1`, for which the call in test [1], in test [2], in test [4], in test [6], in [7] and in [8] was inactive. For the same compound, the compound was classed as inactive in [10]. The AC50 was 75.2 µM (active) in test [3], 82.9 µM (active) in test [5] and 89.8 µM (active) in test [9].
Regarding `CCCCCCCCCCCCCCCS(=O)(=O)Oc1ccccc1`, the call in [1], in test [2], in [3], in [4], in [5] and in test [6] was inactive. Further, the compound was called inactive in test [7], in test [8], in [9] and in [10].
With `CCCCC(CC)COC(=O)CCCCC(=O)OCC(CC)CCCC` (stereo not given), the call in test [1], in [2], in test [3], in test [4], in test [5] and in test [6] was inactive. In addition, the compound was classed as inactive in [7], in test [8], in test [9] and in test [10].
As to `Nc1cccc2c(N)cccc12`, the outcome in [1], in [2], in test [3], in test [4], in test [5] and in test [6] was inactive. Further, the result in test [7], in test [8], in test [9] and in test [10] was inactive.
For the compound `O=C(O)c1ccccc1C(c1ccc(O)cc1)c1ccc(O)cc1`, the result in test [1], in test [2], in test [3], in [4], in [5] and in test [6] was inactive. Also, the call in [7], in test [8], in test [9] and in test [10] was inactive.
For the compound `CC(O)CO` (stereo not given), the compound was classed as inactive in [1], in test [2], in test [3], in test [4], in test [5] and in test [6]. Besides, the outcome in test [7], in test [8], in test [9] and in test [10] was inactive.
For the compound `CCCCCCCCOC(=O)CCCCCCCCC(=O)OCCCCCCCC`, the result in test [1], in test [2], in [3], in [4], in test [5] and in [6] was inactive. Also, the call in test [7], in [8], in [9] and in test [10] was inactive.
For `NC(=O)N(O)[C@@H]1C=C[C@H](Oc2cccc(Oc3ccc(F)cc3)c2)C1`, the compound was called inactive in test [1], in [3], in test [8], in test [9] and in test [10]. In addition, the AC50 in test [2] is 64.5 µM (active); in test [4], 20.2 µM (active); in test [5] it was 12.3 µM (active); in test [6] it was 37.7 µM (active); in test [7], 73.9 µM (active).
Consider `c1ccc2c(c1)Cc1ccccc1-2`, for which the call in test [1], in test [2], in test [3], in test [4], in [5] and in test [6] was inactive. The outcome in test [7], in test [8], in [9] and in test [10] was inactive.
As for `COc1ccc([N+](=O)[O-])cc1N`, the compound was classed as inactive in test [1], in test [2], in test [3], in [4], in test [5] and in test [6]. Further, the outcome in test [7], in test [8], in test [9] and in [10] was inactive.
For the compound `NC(=O)N1C(=O)C(C(=O)c2cc(Cl)cs2)c2cc(F)c(Cl)cc21` (stereo not given), the compound was called inactive in test [1], in test [2], in test [4], in [5], in test [8] and in test [10]. For the same compound, the AC50 is 17.5 µM (active) in [3], 35.1 µM (active) in test [6], 50 µM (active) in [7] and 19.1 µM (active) in test [9].

These data come from PubChem BioAssay (EPA / NIEHS).
